Entries with a potency or affinity are not part of this list. Inconclusive results are not listed. Activity calls are given as the source filed them.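 Rule for the calls: active = signal loss with fitted half-maximal concentration at or below twice the top valid tested dose in every test run; inconclusive = runs disagree, flat 30 to 70% signal loss, or poor fit; inactive = all runs flat, opposite direction, or potency beyond limit.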
Experiment: general mammalian cell viability loss – inhibitor set, cherry-pick, set 2, cytotoxicity control for miR-122 modulator project, dose response (AID 720697);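 note: 0% = median of neutral control wells and -100% = MG132 positive control wells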
Settings: HEK293T viability, CellTiter-Glo luminescence, 48 h; series mostly up to 26 µM; activity change, negative = cytotoxicity: at the top concentration

Row | Structure (SMILES) | activity change, negative = cytotoxicity
1 | CN1C(=O)c2cc(NC(=O)c3cccc(F)c3)ccc2OC[C@@H]2O[C@H](CC(=O)O)CC[C@@H]21 | 120% [at 23.5 µM] (inactive)
2 | COc1cccc(C(=O)Nc2ccc3c(c2)C(=O)N(C)[C@H]2CC[C@H](CC(=O)NCc4ccc(F)cc4)O[C@@H]2CO3)c1 | 117% (inactive)
3 | Cc1c(CC(=O)NCCCC(=O)O)c(=O)oc2cc3occ(-c4ccccc4)c3cc12 | 75.4% (inactive)

From PubChem BioAssay AID720697 (Broad Institute, 2013)
